Screening data (PubChem)
Sampled rows, rich in hits. Any-hit rate of the full collection: about 3.9%.
Bead autofluor = counter-screen for toxin protease inhibitors: compound fluorescence; compound autofluorescence counterscreen, microsphere flow cytometry; active compounds read high; fluorescence intensity (concentration not given with the values); 360,000 tested, 3.1% active; in the data active = fluorescence intensity above about 16000; inconclusive = no clear call, values can overlap the other calls
BoNT-F LC inh = BoNT/F light chain protease inhibitors, primary screen, biochemical, flow cytometry, MLPCN library; Botulinum neurotoxin type F light chain protease (Clostridium botulinum); Multiplex microsphere protease cleavage assay; inhibition, % at 10 µM; 360,000 tested, 0.22% active; in the data active = inhibition above about 35%, passing the limit was not always enough; inconclusive = no clear call, values can overlap the other calls
BoNT A protease = BoNT/A light chain protease inhibitors, primary screen, biochemical, flow cytometry, MLPCN library; Botulinum neurotoxin type A light chain protease (Clostridium botulinum A str. ATCC 3502); inhibition, % at 10 µM; AID 588499, 2011; multiplex microsphere protease substrate cleavage; 360,000 tested, 0.17% active
Anthrax LF prot = Bacillus anthracis LF protease inhibitors, primary screen, biochemical, multiplex microsphere, MLPCN library; Lethal factor (Bacillus anthracis), P15917; multiplex microsphere protease cleavage assay; inhibition, % at 10 µM; 360,000 tested, 0.12% active
VHR inh abs = VHR1 phosphatase inhibitors, primary screen, biochemical, absorbance, uHTS. Dual specificity protein phosphatase 3 (Homo sapiens), P51452. recombinant VHR phosphatase, pNPP absorbance. inhibition, % at 13.3 µM. 290,000 tested, 0.52% active. AID 1654, 2009; in the data active = inhibition above about 50%
3CLpro inhibitor = SARS-CoV 3CLpro protease inhibitors, primary screen, biochemical, quenched FRET. Replicase polyprotein 1ab (Severe acute respiratory syndrome coronavirus), P0C6X7. recombinant SARS-CoV 3CLpro, quenched FRET peptide cleavage. inhibition, % at 6 µM. 290,000 tested, 0.14% active. AID 1706, 2009; in the data active = inhibition above about 12%
Numbers stand for hits; – = inactive; ? = inconclusive; · = no result given. Cut-off read from the data, not from the text of the source, unless noted: active = inhibition above about 30%; inconclusive = no clear call, values can overlap the other calls; inactive = below that.

SMILES | Bead autofluor | BoNT-F LC inh | BoNT A protease | Anthrax LF prot | VHR inh abs | 3CLpro inhibitor
COC(=O)N/N=C/c1cc(C)n(-c2ccc(F)cc2)c1C | – | – | – | – | – | –
Cc1cccc(N(C(=O)CNC(=O)c2cccs2)C(C(=O)NC2CCCC2)c2cccnc2)c1 (stereo not given) | – | – | – | – | 56.7 | –
CC1=C(C(=O)Nc2ccccc2)C(c2coc3ccccc3c2=O)C2=C(CCCC2=O)N1 (stereo not given) | – | – | – | – | – | –
O=C(CN1C(=O)NC2(CCCCCC2)C1=O)NCc1ccccc1Cl | ? | – | – | – | · | ·
OC(c1ccc2ccccc2n1)c1c(Cl)cccc1Cl (stereo not given) | – | – | – | – | · | ·
CCC(C)(C)n1nnnc1C(c1cc2cc(OC)ccc2[nH]c1=O)N1CCc2ccccc21 (stereo not given) | 16186 | – | – | – | – | –
CCSc1nnc(N2C(=O)c3ccc(C(=O)c4ccc(C(=O)O)cc4)cc3C2=O)s1 | – | ? | – | – | – | –
Cc1cc(/C=N/NC(=O)c2cccs2)c(C)n1-c1cnccn1 | – | 47 | – | – | – | –
COc1ccc(-n2c(N)c(C(=O)NCc3ccco3)sc2=S)cc1 | – | – | – | – | – | –
CCOC(=O)/C(=N\Nc1ccccc1)S(=O)(=O)c1ccccc1 | 23295 | – | – | – | – | –
CCOC(=O)N1CCN(C(=O)c2ccc(S(=O)(=O)Nc3ccc(C)cc3)cc2)CC1 | – | – | – | – | · | ·
CCCSc1ccc([C@@H]2[C@H]3C(=O)N(CC)C(=O)[C@H]3[C@]3(C(=O)OC)CCCCN23)cc1 | 22612 | – | – | – | · | ·
CC1(C)OC(=O)C(=NNc2ccc(Cl)cc2)C(=O)O1 | 22457 | – | – | – | – | –
COc1cc(OC)cc(C(=O)N(CN2CCCC2=O)c2ccccc2OC)c1 | 18589 | – | – | – | – | –
O=C(O)CNS(=O)(=O)c1cccc2nsnc12 | 22948 | – | – | – | – | –
O=C(CSc1nc2ccccc2o1)Nc1nc(-c2ccccc2)cs1 | – | – | – | – | – | –
COc1ccc(CN2CCN(c3cccc(C)c3C)CC2)cc1OC | 17421 | – | – | – | – | –
COC(=O)c1cnn(C(=O)c2ccccc2Br)c1N | 22952 | – | – | – | – | –
COc1ccccc1/C=C/C(=O)OC(C)CN1CCOCC1 (stereo not given) | 21922 | – | – | – | – | –
CCC(=O)Nc1nc(-c2ccccc2)ns1 | 21302 | – | – | – | – | –
CC1CCC(N2CCN(C(=O)c3ccccc3F)CC2)CC1 (stereo not given) | – | ? | – | – | – | –
COC(=O)c1cccc(NC(=O)c2ccc(S(=O)(=O)N3CCN(C)CC3)cc2)c1 | 23982 | – | – | – | – | –
Cc1nc(C)c(C(=O)Nc2ccc(Oc3ccccc3)cc2)o1 | 19915 | – | – | – | – | –
O=C1N/C(=C\c2ccsc2)C(=O)N1Cc1ccc(F)cc1 | – | – | – | – | – | –
O=C(Nc1nccs1)c1ccc(NC(=O)c2ccco2)cc1 | 17273 | – | – | – | – | –
SMILES | Bead autofluor | BoNT-F LC inh | BoNT A protease | Anthrax LF prot | VHR inh abs | 3CLpro inhibitor
CCc1ccc(C(O)c2ncc(-c3ccc(C)cc3)[nH]2)cc1 (stereo not given) | – | – | – | – | · | ·
CC(=O)C(Sc1nn(C)c(=S)s1)C(=O)Nc1ccccc1 (stereo not given) | 23581 | – | – | – | – | –
CCCC(=O)N1CCN(C2=NS(=O)(=O)c3ccccc32)CC1 | 23423 | – | ? | – | – | –
COC(=O)C1=C(C(=O)OC)[C@@H]2N(Cc3ccccc3)c3ccccc3[C@@]23C[C@@H](C(=O)OC)N(C(=O)NC(C)(C)C)C3=N1 | – | – | – | – | · | ·
Cc1ccc(C)c2[nH]c(=O)c(CN(CC3CCCO3)S(=O)(=O)c3ccc4c(c3)OCCO4)cc12 (stereo not given) | – | – | – | – | – | –
O=C(O)CN1C(=O)/C(=C\c2ccccc2OCc2ccccc2)SC1=S | – | – | – | – | · | ·
NC(=O)N/N=C/c1sc(N2CCCCC2)nc1-c1cccs1 | – | – | – | – | · | ·
COc1ccccc1-c1nnc(Sc2nc([N+](=O)[O-])nn2C)o1 | 16481 | – | – | – | – | –
COc1ccc(/C=C2\N=C(c3ccccc3)NNC2=O)cc1 | – | ? | – | – | – | –
O=c1cc(CSc2nnc(-c3ccco3)o2)c2ccccc2[nH]1 | 22171 | – | ? | – | – | –
COc1ccc(C2=Nn3c(nnc3-c3cccnc3)SC2)cc1 | – | – | – | – | – | –
S=c1[nH]nc(-c2ccccc2)n1C1C=CCCC1 (stereo not given) | 16741 | – | – | – | – | –
CCn1c2ccccc2c2nnc(SCC(=O)Nc3ncccn3)nc21 | 21373 | – | ? | – | – | –
COc1ccc(-c2nn3c(-c4ccccn4)nnc3s2)cc1OC | 19421 | – | ? | – | – | –
CCc1ccccc1N1C(=O)c2cccc3c(N4CCOCC4)c([N+](=O)[O-])cc(c23)C1=O | 24654 | – | – | – | – | –
O=C(CCCCCn1c(=S)[nH]c2ccccc2c1=O)NCc1ccc2c(c1)OCO2 | 23096 | – | – | – | – | –
Cc1ccc(NCCC(=O)c2ccc(Cl)cc2)cc1 | – | – | – | – | – | –
CCCC12CN3CC(C)(CN(C1)C3c1cccs1)C2=O (stereo not given) | – | – | – | – | – | –
CC(C)NC(=S)NNC(=O)C12CC3CC(CC(C3)C1)C2 | 24739 | – | ? | – | – | –
Cc1c(NC(=S)/C=C2\N(C)c3ccccc3C2(C)C)c(=O)n(-c2ccccc2)n1C | 19375 | – | – | – | – | –
O=C(/C=C/c1c(Cl)cccc1Cl)Nc1ccncc1 | 20186 | – | – | – | – | –
CCNc1c([N+](=O)[O-])ncn1C | – | – | – | – | – | –
CCOCCCNC(=O)c1cc2sc(Cl)cc2n1CC | 18115 | – | ? | – | – | –
COc1ccc(C2=Nn3c(nnc3-c3ccncc3)SC2)cc1 | ? | – | ? | ? | – | –
COc1ccc(OCC(O)Cn2c(=N)n(Cc3ccccc3)c3ccccc32)cc1 (stereo not given) | – | – | – | – | – | –
CC(=O)N1CCn2c3c(c4cc(C)ccc42)CCCC31 (stereo not given) | – | – | – | – | – | –
Cc1nc(SCc2nc3ccc(C(=O)c4ccccc4)cc3[nH]2)c2oc3ccccc3c2n1 | – | – | – | – | · | ·
